Data published in article PMC11062922 (Nature Chemical Biology, 2023).
Read-outs that look alike come from different tables or passages of the source.

Columns and labels:
Set-up in all cases: species or system human, MV4-11 + K-562 + COLO205 + SK-N-BE2 + OVCAR-8
[1] = system: ADCK3; conditions: read-out: apparent Kd, compound concentrations: 100 nM and 1000 nM (sheet 'Samples'), n = 1
[2] = system: CLK1; conditions: read-out: apparent Kd; compound concentrations: 100 nM and 1000 nM (sheet 'Samples'), CATDS: 7.7083223058971695E-2; n = 1
[3] = system: CLK4; conditions: read-out: apparent Kd; compound concentrations: 100 nM and 1000 nM (sheet 'Samples'), CATDS: 5.4708251309819003E-2; n = 1
[4] = system: FER; conditions: read-out: apparent Kd; compound concentrations: 100 nM and 1000 nM (sheet 'Samples'), CATDS: 0.15534788887379899; n = 1
[5] = system: FES; conditions: read-out: apparent Kd; compound concentrations: 100 nM and 1000 nM (sheet 'Samples'), CATDS: 6.2151263603986602E-2; n = 1
[6] = system: IGF1R; conditions: read-out: apparent Kd; compound concentrations: 100 nM and 1000 nM (sheet 'Samples'), CATDS: 0.14317930106922699; n = 1
[7] = system: INSR; conditions: read-out: apparent Kd; compound concentrations: 100 nM and 1000 nM (sheet 'Samples'), CATDS: 0.19841534550213699; n = 1
[8] = system: PLK1; conditions: read-out: apparent Kd; compound concentrations: 100 nM and 1000 nM (sheet 'Samples'), CATDS: 5.09869917251893E-2; n = 1
[9] = system: PRKCZ; conditions: read-out: apparent Kd; compound concentrations: 100 nM and 1000 nM (sheet 'Samples'), CATDS: 4.7711419359540999E-2; n = 1
[10] = system: PTK2B; conditions: read-out: apparent Kd; compound concentrations: 100 nM and 1000 nM (sheet 'Samples'), CATDS: 0.144435732024948; n = 1
[11] = system: PTK2; conditions: read-out: apparent Kd; compound concentrations: 100 nM and 1000 nM (sheet 'Samples'), CATDS: 9.0293978496921806E-2; n = 1
[12] = system: RIPK3; conditions: read-out: apparent Kd; compound concentrations: 100 nM and 1000 nM (sheet 'Samples'), CATDS: 4.6981822696137099E-2; n = 1
[13] = system: TNK1; conditions: read-out: apparent Kd; compound concentrations: 100 nM and 1000 nM (sheet 'Samples'), CATDS: 8.1384476326193098E-2; n = 1
[14] = system: TTK; conditions: read-out: apparent Kd; compound concentrations: 100 nM and 1000 nM (sheet 'Samples'), CATDS: 4.6872796614934702E-2; n = 1
[15] = system: BMPR2; conditions: read-out: apparent Kd; compound concentrations: 100 nM and 1000 nM (sheet 'Samples'), CATDS: 0.122163431962668; n = 1
[16] = system: CSNK1A1; conditions: read-out: apparent Kd, compound concentrations: 100 nM and 1000 nM (sheet 'Samples'), n = 1
[17] = system: CSNK1D; conditions: read-out: apparent Kd; compound concentrations: 100 nM and 1000 nM (sheet 'Samples'), CATDS: 0.25978966817559301; n = 1
[18] = system: CSNK1E; conditions: read-out: apparent Kd; compound concentrations: 100 nM and 1000 nM (sheet 'Samples'), CATDS: 0.174355768455381; n = 1
[19] = system: PKN2; conditions: read-out: apparent Kd, n = 1
[20] = system: ADRBK1; conditions: read-out: apparent Kd, n = 1
[21] = system: AKT1; conditions: read-out: apparent Kd; compound concentrations: 100 nM and 1000 nM (sheet 'Samples'), CATDS: 5.9095519599072298E-2; n = 1
[22] = system: AKT2; conditions: read-out: apparent Kd, n = 1
[23] = system: AKT3; conditions: read-out: apparent Kd, n = 1
[24] = system: CDK17; conditions: read-out: apparent Kd; compound concentrations: 100 nM and 1000 nM (sheet 'Samples'), CATDS: 5.5041868266542698E-2; n = 1
[25] = system: CDK6; conditions: read-out: apparent Kd, compound concentrations: 100 nM and 1000 nM (sheet 'Samples'), n = 1
[26] = system: CDKL5; conditions: read-out: apparent Kd; compound concentrations: 100 nM and 1000 nM (sheet 'Samples'), CATDS: 5.3023462381207802E-2; n = 1
[27] = system: MAP2K1; conditions: read-out: apparent Kd; compound concentrations: 100 nM and 1000 nM (sheet 'Samples'), CATDS: 5.50231746712945E-2; n = 1
[28] = system: MAP2K2; conditions: read-out: apparent Kd; compound concentrations: 100 nM and 1000 nM (sheet 'Samples'), CATDS: 7.31538140973165E-2; n = 1
[29] = system: MET; conditions: read-out: apparent Kd; compound concentrations: 100 nM and 1000 nM (sheet 'Samples'), CATDS: 5.0838558886591501E-2; n = 1
[30] = system: NNT; conditions: read-out: apparent Kd; compound concentrations: 100 nM and 1000 nM (sheet 'Samples'), CATDS: 6.8732534109556695E-2; n = 1
[31] = system: NQO1; conditions: read-out: apparent Kd, n = 1
[32] = system: PIP4K2C; conditions: read-out: apparent Kd; compound concentrations: 100 nM and 1000 nM (sheet 'Samples'), CATDS: 5.5359350052651503E-2; n = 1
[33] = system: PRKAG2; conditions: read-out: apparent Kd; compound concentrations: 100 nM and 1000 nM (sheet 'Samples'), CATDS: 6.3549748711714801E-2; n = 1
[34] = system: RAB6A;RAB6B; conditions: read-out: apparent Kd; compound concentrations: 100 nM and 1000 nM (sheet 'Samples'), CATDS: 6.9234988104968295E-2; n = 1
[35] = system: VDAC3; conditions: read-out: apparent Kd; compound concentrations: 100 nM and 1000 nM (sheet 'Samples'), CATDS: 6.3375606463047907E-2; n = 1
[36] = system: PRKCI; conditions: read-out: apparent Kd; compound concentrations:100 nM and 1000 nM (sheet 'Samples'); n = 1
[37] = system: PRKG1; conditions: read-out: apparent Kd; compound concentrations:100 nM and 1000 nM (sheet 'Samples'); n = 1
[38] = system: ROCK2; conditions: read-out: apparent Kd; compound concentrations:100 nM and 1000 nM (sheet 'Samples'); n = 1
[39] = system: RPS6KB1; conditions: read-out: apparent Kd; compound concentrations:100 nM and 1000 nM (sheet 'Samples'); n = 1
[40] = system: TTN; conditions: read-out: apparent Kd; compound concentrations:100 nM and 1000 nM (sheet 'Samples'); n = 1
[41] = system: CLK3; conditions: read-out: apparent Kd; compound concentrations: 100 nM and 1000 nM (sheet 'Samples'), CATDS: 0.34896481785662797; n = 1
[42] = compound concentrations:100 nM and 1000 nM (sheet 'Samples')

With `COc1cc(C)c(NC(=O)CN(C)C)cc1Nc1nc(Nc2cccc(F)c2C(N)=O)c2cc[nH]c2n1` [GSK2213727A] the potency estimated from few doses ([1]; CATDS: 5.9808730869804497E-2) was 688 nM, the potency estimated from few doses [2] was 335 nM and the potency estimated from few doses [3] was 936 nM. The potency estimated from few doses [4] was 82.7 nM, the potency estimated from few doses [5] was 609 nM and the potency estimated from few doses [6] was 94.7 nM. It also gave a potency estimated from few doses [7] of 56.7 nM, a potency estimated from few doses [8] of 1230 nM and a potency estimated from few doses [9] of 1660 nM. For the same compound, the potency estimated from few doses [10] was 93.3 nM, the potency estimated from few doses [11] was 231 nM and the potency estimated from few doses [12] was 1790 nM. For the same compound, the potency estimated from few doses [13] was 293 nM and the potency estimated from few doses [14] was 1810 nM.
`O=C(Nc1cccc(-c2nn3ccccc3c2-c2ccnc(Nc3cccc(F)c3)n2)c1)c1c(F)ccc(F)c1Cl` [GSK357952A] gave a potency estimated from few doses ([1]; CATDS: 1) of 131 nM.
In the case of `Cc1cc(C)c2c(n1)sc1c(N)ncnc12` [RO4241967-000], the potency estimated from few doses ([1]; CATDS: 0.164080926877189) is reported as 987 nM, the potency estimated from few doses [15] is reported as 2210 nM and the potency estimated from few doses ([16]; CATDS: 0.24698540566434601) is reported as 453 nM. The potency estimated from few doses [17] was 417 nM, the potency estimated from few doses [18] was 864 nM and the potency estimated from few doses ([19]; compound concentrations: 100 nM and 1000 nM (sheet 'Samples'), CATDS: 0.12366746425094501) was 2120 nM.
For `N#Cc1c(NC(=O)CN2CCOCC2)sc2c1CCCC2.O=C(O)C(=O)O` [SB-657836-AAA], the potency estimated from few doses ([20]; compound concentrations: 100 nM and 1000 nM (sheet 'Samples'), CATDS: 5.9509771658031299E-2) was 1680 nM, the potency estimated from few doses [21] was 1700 nM and the potency estimated from few doses ([22]; compound concentrations: 100 nM and 1000 nM (sheet 'Samples'), CATDS: 5.77170152352365E-2) was 1790 nM. For the same compound, the potency estimated from few doses ([23]; compound concentrations: 100 nM and 1000 nM (sheet 'Samples'), CATDS: 5.2731999581220101E-2) was 2170 nM, the potency estimated from few doses [24] was 1970 nM and the potency estimated from few doses ([25]; CATDS: 5.9987442985443201E-2) was 1650 nM. It also gave a potency estimated from few doses [26] of 2140 nM, a potency estimated from few doses ([16]; CATDS: 5.2392632468863803E-2) of 2200 nM and a potency estimated from few doses [27] of 1980 nM. For the same compound, the potency estimated from few doses [28] was 1150 nM, the potency estimated from few doses [29] was 2370 nM and the potency estimated from few doses [30] was 1280 nM. It also gave a potency estimated from few doses ([31]; compound concentrations: 100 nM and 1000 nM (sheet 'Samples'), CATDS: 6.20542756151947E-2) of 1550 nM, a potency estimated from few doses [32] of 1950 nM and a potency estimated from few doses [33] of 1480 nM. The potency estimated from few doses [34] was 1260 nM and the potency estimated from few doses [35] was 1490 nM.
Work on `CCn1c(-c2nonc2N)nc2cnc(Oc3cccc(NC(=O)c4ccc(OCCN5CCOCC5)cc4)c3)cc21.Cl` [GSK269962B] yielded a potency estimated from few doses [20, 42] of 1480 nM, a potency estimated from few doses [22, 42] of 2180 nM and a potency estimated from few doses [23, 42] of 1600 nM. The potency estimated from few doses [31, 42] was 175 nM, the potency estimated from few doses [19, 42] was 1850 nM and the potency estimated from few doses [36] was 1970 nM. The potency estimated from few doses [37] was 70.3 nM, the potency estimated from few doses [38] was 294 nM and the potency estimated from few doses [39] was 719 nM. The potency estimated from few doses [40] was 388 nM.
`COc1ccc(CNC(=O)NC2CCN(c3ccnc(Nc4ccc(OC)cc4)n3)C2)cc1` (stereo not drawn) [GSK1379727A] gave a potency estimated from few doses ([20]; compound concentrations: 100 nM and 1000 nM (sheet 'Samples'), CATDS: 0.35126637263884503) of 1270 nM, a potency estimated from few doses ([25]; CATDS: 0.30417888081932698) of 1700 nM and a potency estimated from few doses [41] of 1280 nM.
